The panel holds about 83,000 compounds, 20% with a hit somewhere; the sample as a whole holds those more often.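 Growth was measured after 48 h exposure to one concentration of compound in 96-well plates. Values under 10 count as active.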 Active and inactive are the calls of the source.
How the values were obtained:
Assay in all cases: NCI-60 one-dose screen, 48 h (100 = growth as untreated, 0 = no growth, -100 = all killed)
Conditions in all cases: 10 µM unless noted
SR leukemia = system: SR leukemia
OVCAR-8 ovarian = system: OVCAR-8 ovarian
OVCAR-5 ovarian = system: OVCAR-5 ovarian
OVCAR-4 ovarian = system: OVCAR-4 ovarian
SK-OV-3 ovarian = system: SK-OV-3 ovarian
IGROV1 ovarian = system: IGROV1 ovarian
OVCAR-3 ovarian = system: OVCAR-3 ovarian
HS 578T breast = system: HS 578T breast
NCI/ADR-RES ovarian = system: NCI/ADR-RES ovarian
T-47D breast = system: T-47D breast
BT-549 breast = system: BT-549 breast
MDA-MB-435 melanoma = system: MDA-MB-435 melanoma
SW-620 colon = system: SW-620 colon
MCF7 breast = system: MCF7 breast
HCT-116 colon = system: HCT-116 colon
HCC-2998 colon = system: HCC-2998 colon
KM12 colon = system: KM12 colon
RPMI-8226 leukemia = system: RPMI-8226 leukemia

Measured: growth

C=C[C@@H]1C[C@@H]2Cc3cc(Cl)ccc3N1O2
inactive: SR leukemia 92.4% | OVCAR-8 ovarian 99.4% | OVCAR-5 ovarian 97.8% | OVCAR-4 ovarian 102% | SK-OV-3 ovarian 101% | IGROV1 ovarian 112% | OVCAR-3 ovarian 109% | HS 578T breast 97.1% | NCI/ADR-RES ovarian 101% | T-47D breast 103% | BT-549 breast 105% | MDA-MB-435 melanoma 92.5% | SW-620 colon 96.7% | MCF7 breast 112% | HCT-116 colon 98.2% | HCC-2998 colon 94.2% | KM12 colon 97.3%

COc1cc([N+](=O)[O-])c2ncccc2c1O
inactive: SR leukemia 107% | OVCAR-8 ovarian 78.5% | OVCAR-5 ovarian 76.4% | OVCAR-4 ovarian 104% | SK-OV-3 ovarian 37% | IGROV1 ovarian 51.8% | OVCAR-3 ovarian 83.1% | NCI/ADR-RES ovarian 91.1% | T-47D breast 94.8% | BT-549 breast 86.9% | MDA-MB-435 melanoma 51.8% | SW-620 colon 58.6% | MCF7 breast 49% | HCT-116 colon 76.7% | HCC-2998 colon 26.2%
active: HS 578T breast -3.86% | KM12 colon -2.23%

COC(=O)C(Sc1ccc(Cl)cc1)C1SC(=S)N(Cc2ccccc2)C1=O (configuration not stated)
inactive: SR leukemia 50.8% | RPMI-8226 leukemia 84.6% | OVCAR-8 ovarian 101% | OVCAR-5 ovarian 118% | SK-OV-3 ovarian 108% | OVCAR-3 ovarian 105% | HS 578T breast 106% | NCI/ADR-RES ovarian 102% | T-47D breast 81.7% | BT-549 breast 84.1% | MDA-MB-435 melanoma 90.4% | SW-620 colon 98.3% | MCF7 breast 77.2% | HCT-116 colon 89.7% | HCC-2998 colon 103% | KM12 colon 99.6%

COc1ccc(C(=O)c2cc(OC)c3c(c2)OCO3)cc1O
inactive: RPMI-8226 leukemia 24.7% | OVCAR-8 ovarian 17.8% | OVCAR-4 ovarian 37.7% | IGROV1 ovarian 27.9% | HS 578T breast 12.2% | T-47D breast 56.9% | BT-549 breast 54.5% | SW-620 colon 24.6% | HCC-2998 colon 16.2%
active: SR leukemia 9.89% | SK-OV-3 ovarian 8.88% | OVCAR-3 ovarian -41.7% | NCI/ADR-RES ovarian 2.68% | MDA-MB-435 melanoma -22.5% | HCT-116 colon 7.71% | KM12 colon 4.48%

CCO/C=N/C1=C(C#N)C(c2ccc(Cl)cc2)c2c(c3ccccc3n(C)c2=O)O1 (configuration not stated)
active: MDA-MB-435 melanoma 1.36%
inactive: SR leukemia 22.7% | OVCAR-8 ovarian 86.3% | OVCAR-5 ovarian 85.1% | OVCAR-4 ovarian 68.6% | SK-OV-3 ovarian 81.8% | IGROV1 ovarian 59.1% | OVCAR-3 ovarian 64.3% | HS 578T breast 65.5% | NCI/ADR-RES ovarian 57.3% | T-47D breast 65.1% | BT-549 breast 81.4% | SW-620 colon 52.1% | MCF7 breast 41.7% | HCT-116 colon 66.5% | HCC-2998 colon 84.5% | KM12 colon 69.1%

COc1cc(C2C3=C(COC3=O)Nc3cc4c(cc32)CCC4)cc2c1OCO2 (configuration not stated)
inactive: RPMI-8226 leukemia 23.2% | OVCAR-8 ovarian 24.5% | OVCAR-4 ovarian 43.5% | SK-OV-3 ovarian 17.4% | IGROV1 ovarian 23.2% | HS 578T breast 28.4% | T-47D breast 64% | BT-549 breast 23.8% | SW-620 colon 25.4% | MCF7 breast 19.1%
active: SR leukemia 5.8% | OVCAR-3 ovarian -47.9% | NCI/ADR-RES ovarian -16.6% | MDA-MB-435 melanoma -12.3% | HCT-116 colon 5.73% | HCC-2998 colon 8.29% | KM12 colon 3%

COc1ccc(C(=O)n2nc(/C=C/c3ccc(O)c(OC)c3)cc2/C=C/c2ccc(O)c(OC)c2)cc1
active: SR leukemia -9.23% | RPMI-8226 leukemia -27.3% | OVCAR-8 ovarian -5.24% | OVCAR-5 ovarian -18.8% | OVCAR-3 ovarian 1.05% | HS 578T breast 0.538% | T-47D breast -4.93% | MDA-MB-435 melanoma -22.5% | SW-620 colon 4.16% | MCF7 breast -3.07% | HCT-116 colon -0.661% | KM12 colon 6.33%
inactive: IGROV1 ovarian 12.8% | NCI/ADR-RES ovarian 26% | HCC-2998 colon 16.4%

COc1cc(C2CC(c3ccc4c(c3)OCO4)=NN2C=O)cc(OC)c1OC (configuration not stated)
active: OVCAR-3 ovarian -29% | HS 578T breast 8.51% | MDA-MB-435 melanoma -25.9%
inactive: SR leukemia 33.5% | RPMI-8226 leukemia 52.8% | OVCAR-8 ovarian 53.9% | OVCAR-4 ovarian 57.7% | SK-OV-3 ovarian 24.7% | NCI/ADR-RES ovarian 15.5% | BT-549 breast 40.3% | SW-620 colon 27% | MCF7 breast 16.8% | HCC-2998 colon 64.2% | KM12 colon 23.3%

COc1ccc(C(=O)N2NC(=O)/C(=C/c3ccccc3F)N=C2c2ccccc2)cc1
inactive: SR leukemia 104% | OVCAR-8 ovarian 101% | OVCAR-5 ovarian 108% | OVCAR-4 ovarian 106% | SK-OV-3 ovarian 112% | IGROV1 ovarian 107% | OVCAR-3 ovarian 114% | HS 578T breast 110% | NCI/ADR-RES ovarian 105% | T-47D breast 97.2% | BT-549 breast 106% | MDA-MB-435 melanoma 106% | SW-620 colon 111% | MCF7 breast 91.2% | HCT-116 colon 102% | HCC-2998 colon 97.8% | KM12 colon 106%

COc1cc(NCCCCCN)c2ncccc2c1
inactive: SR leukemia 70.6% | RPMI-8226 leukemia 88.8% | OVCAR-8 ovarian 100% | OVCAR-4 ovarian 86.8% | SK-OV-3 ovarian 109% | IGROV1 ovarian 98% | HS 578T breast 113% | NCI/ADR-RES ovarian 109% | T-47D breast 96.2% | BT-549 breast 113% | MDA-MB-435 melanoma 114% | SW-620 colon 99.4% | HCC-2998 colon 125% | KM12 colon 109%

O=C(/C=C/c1cc(-c2ccc3c(c2)OCO3)n[nH]1)c1ccc2c(c1)OCO2
inactive: SR leukemia 44.5% | RPMI-8226 leukemia 56.6% | OVCAR-8 ovarian 86.9% | OVCAR-4 ovarian 71.3% | SK-OV-3 ovarian 109% | IGROV1 ovarian 91.6% | OVCAR-3 ovarian 90.7% | HS 578T breast 95.2% | NCI/ADR-RES ovarian 102% | T-47D breast 72.7% | BT-549 breast 88% | MDA-MB-435 melanoma 99.7% | MCF7 breast 84.8% | HCT-116 colon 92.7% | HCC-2998 colon 106% | KM12 colon 94.6%

N#Cc1c(Nc2ccccc2)nc2n(c1=O)-c1ccccc1Sc1ccccc1-2
inactive: SR leukemia 59.6% | RPMI-8226 leukemia 66.7% | OVCAR-8 ovarian 74.9% | OVCAR-5 ovarian 110% | SK-OV-3 ovarian 94.8% | OVCAR-3 ovarian 69.4% | HS 578T breast 97.9% | NCI/ADR-RES ovarian 85.5% | T-47D breast 55.9% | BT-549 breast 82.3% | MDA-MB-435 melanoma 82.8% | SW-620 colon 99.2% | HCT-116 colon 82.9% | HCC-2998 colon 102% | KM12 colon 97.9%

CCOC(=O)CN1/C(=N/c2sc3c(c2C(=O)OCC)CCN(C(=O)OCC)C3)SC(=O)/C1=C\C(=O)OC
inactive: SR leukemia 29.8% | OVCAR-8 ovarian 75.2% | OVCAR-5 ovarian 89.9% | SK-OV-3 ovarian 111% | OVCAR-3 ovarian 92.1% | NCI/ADR-RES ovarian 87% | T-47D breast 30.8% | BT-549 breast 89.4% | MDA-MB-435 melanoma 99.7% | SW-620 colon 71.6% | MCF7 breast 49.3% | HCT-116 colon 71.6% | HCC-2998 colon 94.4% | KM12 colon 97.4%
active: RPMI-8226 leukemia -28.8%

COc1ccc(-c2cnnn2-c2nonc2-n2cccc2)cc1OC
active: SR leukemia -4.66% | MDA-MB-435 melanoma -36.9%
inactive: RPMI-8226 leukemia 52.2% | OVCAR-8 ovarian 66.5% | OVCAR-4 ovarian 90.6% | SK-OV-3 ovarian 61.8% | IGROV1 ovarian 62.4% | OVCAR-3 ovarian 30.2% | HS 578T breast 82.5% | NCI/ADR-RES ovarian 18.3% | T-47D breast 45.3% | BT-549 breast 60.1% | SW-620 colon 27% | MCF7 breast 30.4% | HCT-116 colon 35.6% | HCC-2998 colon 62%

COc1ccc(-c2ccc(C)n2-c2ccc(-c3nc4cc(Cl)ccc4s3)cc2)cc1
inactive: SR leukemia 76.9% | OVCAR-8 ovarian 104% | OVCAR-5 ovarian 74.6% | OVCAR-4 ovarian 84.8% | SK-OV-3 ovarian 96.7% | IGROV1 ovarian 54.9% | OVCAR-3 ovarian 109% | HS 578T breast 103% | NCI/ADR-RES ovarian 95.8% | T-47D breast 66.8% | BT-549 breast 116% | MDA-MB-435 melanoma 95.1% | SW-620 colon 103% | MCF7 breast 48.3% | HCT-116 colon 97.4% | HCC-2998 colon 92.3% | KM12 colon 89.1%

COc1cc(C2C3=C(COC3=O)Nc3cc4c(cc32)OCO4)cc2c1OCO2 (configuration not stated)
active: SR leukemia -0.432% | OVCAR-3 ovarian -45.3% | NCI/ADR-RES ovarian 9.84% | MDA-MB-435 melanoma -20.4% | HCT-116 colon 6.83% | HCC-2998 colon 8.39% | KM12 colon 1.28%
inactive: RPMI-8226 leukemia 21.9% | OVCAR-8 ovarian 14.3% | OVCAR-4 ovarian 51.9% | SK-OV-3 ovarian 12.8% | IGROV1 ovarian 23.6% | HS 578T breast 14.6% | T-47D breast 51.9% | BT-549 breast 25.4% | SW-620 colon 17.1% | MCF7 breast 13.9%

Fc1ccccc1-c1nc(-c2nc3cc(Cl)c(Cl)cc3[nH]2)c2ccccn12
active: OVCAR-4 ovarian 1.61%
inactive: SR leukemia 20.7% | RPMI-8226 leukemia 74.7% | OVCAR-8 ovarian 68.4% | SK-OV-3 ovarian 83.7% | IGROV1 ovarian 21.9% | OVCAR-3 ovarian 70.5% | HS 578T breast 44% | NCI/ADR-RES ovarian 76% | T-47D breast 31.5% | BT-549 breast 88.9% | MDA-MB-435 melanoma 73.6% | SW-620 colon 80.2% | MCF7 breast 40.5% | HCT-116 colon 37.7% | HCC-2998 colon 96.2% | KM12 colon 80.5%

CCCOC(=O)n1cccc1
inactive: SR leukemia 114% | RPMI-8226 leukemia 110% | OVCAR-8 ovarian 108% | OVCAR-4 ovarian 91.7% | SK-OV-3 ovarian 101% | OVCAR-3 ovarian 106% | HS 578T breast 105% | NCI/ADR-RES ovarian 102% | BT-549 breast 103% | MDA-MB-435 melanoma 110% | SW-620 colon 102% | MCF7 breast 95% | HCT-116 colon 103% | HCC-2998 colon 104% | KM12 colon 99.7%

CC(C)OC(=O)N1CCOCC1
inactive: SR leukemia 109% | RPMI-8226 leukemia 107% | OVCAR-8 ovarian 95.6% | OVCAR-4 ovarian 95.5% | SK-OV-3 ovarian 98.1% | OVCAR-3 ovarian 115% | NCI/ADR-RES ovarian 108% | BT-549 breast 101% | MDA-MB-435 melanoma 117% | SW-620 colon 95.4% | MCF7 breast 100% | HCT-116 colon 102% | HCC-2998 colon 104% | KM12 colon 100%
